# Data taken from PubChem BioAssay (EPA / NIEHS).
# Results filed as inconclusive are left out. Active and inactive are the calls of the source. How the source made its calls: active means hit-call score of the fitted dose curve at least 0.9, where 1 is the maximum; inconclusive means response in the unintended direction; inactive means score below 0.9.
# Tests used:
# [1] = biological target: sheep Cyclooxygenase-1 (Cox1), PTGS1 (gene 443551) (UniProt P05979); assay: NVS_ENZ_oCOX1: NovaScreen (NVS) Enzymatic Assay for sheep Cyclooxygenase-1 (Cox1) (AID 2283239);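 further: actives reduce cyclooxygenase activity so potencies are for inhibitors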
# How it was run: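 Cell-free colorimetric assay of enzyme activity in a native extract of ovine seminal vesicles. Absorbance was read 0.66 hour after compound addition. Loss of signal relative to the DMSO negative control was scored, with actives from the 25 uM duplicate primary screen retested in concentration series.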
# [2] = biological target: human Phosphoinositide 3-kinase alpha (PI3Ka), PIK3CA (gene 5290) (UniProt P42336); assay: NVS_ENZ_hPI3Ka: NovaScreen (NVS) Enzymatic Assay for human Phosphoinositide 3-kinase alpha (PI3Ka) (AID 2283196)
# How it was run: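 Recombinant human PI3Kα with fluorescent substrate, 1 h, product separated by electrophoretic mobility shift; 25 uM duplicate screen, hits (e.g., 30% inhibition) retested singly up to 50 uM; loss of signal vs DMSO.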
# [3] = biological target: human Adenosine A2a Receptor (AdoRA2a), ADORA2A (gene 135) (UniProt P29274); assay: NVS_GPCR_hAdoRA2a: NovaScreen (NVS) G Protein-Coupled Receptor Assay for human Adenosine A2a Receptor (AdoRA2a) (AID 2283256)
# Sequence of human Adenosine A2a Receptor (AdoRA2a), ADORA2A (gene 135) (P29274 whole entry, looked up): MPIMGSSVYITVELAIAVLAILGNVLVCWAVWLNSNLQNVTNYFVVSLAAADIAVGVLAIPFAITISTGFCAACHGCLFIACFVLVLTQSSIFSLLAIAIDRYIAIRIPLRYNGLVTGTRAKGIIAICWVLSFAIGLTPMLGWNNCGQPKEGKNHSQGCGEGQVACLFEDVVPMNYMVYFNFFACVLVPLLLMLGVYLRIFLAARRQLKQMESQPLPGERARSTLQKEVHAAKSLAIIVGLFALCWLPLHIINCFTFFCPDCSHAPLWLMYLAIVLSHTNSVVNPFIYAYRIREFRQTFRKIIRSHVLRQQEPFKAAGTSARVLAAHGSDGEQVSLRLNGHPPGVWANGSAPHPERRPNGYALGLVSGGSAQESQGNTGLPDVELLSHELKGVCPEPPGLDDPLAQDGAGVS
# How it was run: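 Compounds screened in duplicate at 25 uM, with actives followed up in concentration series, for displacement of a radioligand from HEK293-derived receptor protein. Bound counts read by filter scintillation at 1.5 hours, DMSO as baseline.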
# [4] = biological target: guinea pig Leukotriene D4 Receptor (LTD4), CYSLTR1 (gene 100135514) (UniProt Q2NNR5); assay: NVS_GPCR_gLTD4: NovaScreen (NVS) G Protein-Coupled Receptor Assay for guinea pig Leukotriene D4 Receptor (LTD4) (AID 2283248)
# Sequence of guinea pig Leukotriene D4 Receptor (LTD4), CYSLTR1 (gene 100135514) (Q2NNR5 whole entry, looked up): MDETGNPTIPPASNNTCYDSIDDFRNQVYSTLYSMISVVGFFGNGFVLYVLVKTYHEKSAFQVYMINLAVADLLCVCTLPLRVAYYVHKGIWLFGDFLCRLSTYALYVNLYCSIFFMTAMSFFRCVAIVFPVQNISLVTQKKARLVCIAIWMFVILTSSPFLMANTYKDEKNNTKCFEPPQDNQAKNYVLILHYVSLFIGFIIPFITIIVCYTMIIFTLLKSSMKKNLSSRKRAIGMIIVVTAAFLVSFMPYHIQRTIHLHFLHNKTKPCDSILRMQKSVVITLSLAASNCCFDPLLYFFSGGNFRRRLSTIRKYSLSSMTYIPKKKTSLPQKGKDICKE
# How it was run: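 Guinea pig lung membrane preparation; bound radioligand measured by filter scintillation after 1 h, loss of signal versus DMSO marking displacement. Compounds tested at 25 uM in duplicate, hits retested to max 50 uM.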
# [5] = biological target: guinea pig Opioid, Kappa 1 Receptor (OpiateK), OPRK1 (gene 100135587) (UniProt P41144); assay: NVS_GPCR_gOpiateK: NovaScreen (NVS) G Protein-Coupled Receptor Assay for guinea pig Opioid, Kappa 1 Receptor (OpiateK) (AID 2283252);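 further: radioligand displacement from kappa opioid receptor in guinea pig cerebellar membranes; active means reduced radioligand binding relative to DMSO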
# Sequence of guinea pig Opioid, Kappa 1 Receptor (OpiateK), OPRK1 (gene 100135587) (P41144 whole entry, looked up): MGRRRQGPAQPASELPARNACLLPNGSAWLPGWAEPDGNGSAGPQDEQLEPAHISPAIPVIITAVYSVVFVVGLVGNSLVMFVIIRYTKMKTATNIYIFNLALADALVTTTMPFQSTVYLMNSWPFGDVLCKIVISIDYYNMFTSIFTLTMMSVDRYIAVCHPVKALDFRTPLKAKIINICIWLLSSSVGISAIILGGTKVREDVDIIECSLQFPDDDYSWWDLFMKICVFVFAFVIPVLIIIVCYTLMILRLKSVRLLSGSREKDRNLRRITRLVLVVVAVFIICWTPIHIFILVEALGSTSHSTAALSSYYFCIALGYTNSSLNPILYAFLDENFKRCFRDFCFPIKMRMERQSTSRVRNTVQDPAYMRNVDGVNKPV
# How it was run: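 Cell-free tissue prep: guinea pig cerebellar membranes, radioligand displacement, 2 h incubation. Readout: filtration plus scintillation counting. Primary single-point 25 uM duplicate; actives retested in concentration series; DMSO negative control.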
# [6] = biological target: D(1A) dopamine receptor (Homo sapiens) (UniProt P21728); assay: NVS_GPCR_hDRD1: NovaScreen (NVS) G Protein-Coupled Receptor Assay for human Dopamine Receptor D1 (DRD1) (AID 2283269)
# Sequence of D(1A) dopamine receptor (Homo sapiens) (P21728 whole entry, looked up): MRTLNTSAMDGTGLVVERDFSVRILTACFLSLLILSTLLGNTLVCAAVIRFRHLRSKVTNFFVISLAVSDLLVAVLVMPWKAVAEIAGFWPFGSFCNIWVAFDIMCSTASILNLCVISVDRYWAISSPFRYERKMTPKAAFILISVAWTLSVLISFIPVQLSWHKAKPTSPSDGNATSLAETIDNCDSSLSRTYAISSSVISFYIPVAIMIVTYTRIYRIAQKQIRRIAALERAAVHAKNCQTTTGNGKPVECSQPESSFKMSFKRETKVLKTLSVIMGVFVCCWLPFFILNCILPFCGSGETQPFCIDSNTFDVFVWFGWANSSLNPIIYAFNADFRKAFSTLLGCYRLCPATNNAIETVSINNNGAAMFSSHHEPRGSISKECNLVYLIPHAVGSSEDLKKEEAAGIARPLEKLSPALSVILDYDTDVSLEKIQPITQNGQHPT
# How it was run: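 Radioligand displacement binding on membranes/protein extracted from HEK293 expressing human D1, cell-free; read 1 h after dosing by filter-based scintillation counting. Primary screen in duplicate at 25 uM, actives followed up in concentration series; signal loss versus DMSO baseline.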
# [7] = biological target: Muscarinic acetylcholine receptor M2 (Homo sapiens) (UniProt P08172); assay: NVS_GPCR_hM2: NovaScreen (NVS) G Protein-Coupled Receptor Assay for human Muscarinic, M2 Receptor (AID 2283273)
# Sequence of Muscarinic acetylcholine receptor M2 (Homo sapiens) (P08172 whole entry, looked up): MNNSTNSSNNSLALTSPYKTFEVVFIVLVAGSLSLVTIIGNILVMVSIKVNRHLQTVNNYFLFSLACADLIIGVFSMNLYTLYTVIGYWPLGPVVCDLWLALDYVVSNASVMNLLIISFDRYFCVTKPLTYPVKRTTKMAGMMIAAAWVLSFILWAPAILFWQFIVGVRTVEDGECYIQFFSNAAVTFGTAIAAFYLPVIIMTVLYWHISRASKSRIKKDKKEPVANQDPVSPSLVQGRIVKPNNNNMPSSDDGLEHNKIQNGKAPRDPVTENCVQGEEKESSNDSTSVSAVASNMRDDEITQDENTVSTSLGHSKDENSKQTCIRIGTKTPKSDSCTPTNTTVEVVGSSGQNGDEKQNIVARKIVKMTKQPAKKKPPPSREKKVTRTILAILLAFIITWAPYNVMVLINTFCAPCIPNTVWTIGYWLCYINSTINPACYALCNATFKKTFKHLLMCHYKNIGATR
# How it was run: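 Filter-based radiodetection read bound radioligand 1 h after dosing CHO-derived membrane protein. Single-concentration duplicates (25 uM) first, then concentration-response for actives; signal loss versus DMSO scored.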
# [8] = biological target: human Thromboxane A2 Receptor (TXA2), TBXA2R (gene 6915) (UniProt P21731); assay: NVS_GPCR_hTXA2: NovaScreen (NVS) G Protein-Coupled Receptor Assay for human Thromboxane A2 Receptor (TXA2) (AID 2283282);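 further: actives reduce bound radioligand signal relative to DMSO baseline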
# Sequence of human Thromboxane A2 Receptor (TXA2), TBXA2R (gene 6915) (P21731 whole entry, looked up): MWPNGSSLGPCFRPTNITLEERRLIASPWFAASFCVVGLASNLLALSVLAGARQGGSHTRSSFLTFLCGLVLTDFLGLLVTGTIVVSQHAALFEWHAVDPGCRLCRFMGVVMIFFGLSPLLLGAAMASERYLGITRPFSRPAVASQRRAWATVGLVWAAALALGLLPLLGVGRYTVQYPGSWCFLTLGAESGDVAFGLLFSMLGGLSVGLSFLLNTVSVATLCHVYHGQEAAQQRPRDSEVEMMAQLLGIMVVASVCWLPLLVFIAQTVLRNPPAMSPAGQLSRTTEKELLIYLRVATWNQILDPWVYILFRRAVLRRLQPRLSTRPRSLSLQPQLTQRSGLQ
# How it was run: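 Cell-free radioligand binding on membrane protein from human platelets; radioligand displacement read by filter-based scintillation counting after 1 h. Primary screen in duplicate at 25 uM, actives then run in concentration series; loss of signal versus DMSO.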
# [9] = biological target: human Opioid Receptor Mu (Opiate Mu), OPRM1 (gene 4988) (UniProt P35372); assay: NVS_GPCR_hOpiate_mu: NovaScreen (NVS) G Protein-Coupled Receptor Assay for human Opioid Receptor Mu (Opiate Mu) (AID 2283290);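 further: hits lower bound tracer signal versus DMSO meaning displacement of the ligand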
# Sequence of human Opioid Receptor Mu (Opiate Mu), OPRM1 (gene 4988) (P35372 whole entry, looked up): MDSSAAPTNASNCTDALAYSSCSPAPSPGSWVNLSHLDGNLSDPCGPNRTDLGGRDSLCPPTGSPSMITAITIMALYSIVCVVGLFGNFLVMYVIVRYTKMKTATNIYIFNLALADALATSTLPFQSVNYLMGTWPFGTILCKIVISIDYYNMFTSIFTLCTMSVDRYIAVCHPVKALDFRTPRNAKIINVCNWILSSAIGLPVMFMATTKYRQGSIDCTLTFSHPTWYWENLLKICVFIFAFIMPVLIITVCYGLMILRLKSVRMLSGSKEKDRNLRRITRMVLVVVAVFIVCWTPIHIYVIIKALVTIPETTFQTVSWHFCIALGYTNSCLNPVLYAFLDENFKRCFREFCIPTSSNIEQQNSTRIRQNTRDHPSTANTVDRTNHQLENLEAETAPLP
# How it was run: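 Radioligand displacement binding on membranes from CHO cells expressing the receptor, 2.5 h after dosing, filter-based scintillation counting; loss of signal vs DMSO baseline. Screened in duplicate at 25 uM, actives then run in concentration series.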
# [10] = biological target: human Neurokinin, NK2 Receptor, TACR2 (gene 6865) (UniProt P21452); assay: NVS_GPCR_hNK2: NovaScreen (NVS) G Protein-Coupled Receptor Assay for human Neurokinin, NK2 Receptor (AID 2283278);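 further: actives reduce bound radioligand signal relative to DMSO baseline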
# Sequence of human Neurokinin, NK2 Receptor, TACR2 (gene 6865) (P21452 whole entry, looked up): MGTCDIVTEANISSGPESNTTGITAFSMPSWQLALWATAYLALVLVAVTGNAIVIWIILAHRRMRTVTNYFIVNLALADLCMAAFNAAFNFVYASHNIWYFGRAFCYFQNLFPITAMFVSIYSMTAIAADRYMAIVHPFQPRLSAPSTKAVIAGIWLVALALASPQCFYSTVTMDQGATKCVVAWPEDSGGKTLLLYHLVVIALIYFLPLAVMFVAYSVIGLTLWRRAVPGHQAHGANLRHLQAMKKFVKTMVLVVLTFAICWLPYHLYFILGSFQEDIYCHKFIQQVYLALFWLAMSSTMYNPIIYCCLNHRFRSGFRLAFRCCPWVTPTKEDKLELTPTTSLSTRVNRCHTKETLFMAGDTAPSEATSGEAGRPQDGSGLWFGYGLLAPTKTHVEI
# How it was run: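 Radioligand binding on membranes from CHO cells expressing receptor, filter-based scintillation read 4 h after dosing. Initial duplicate screen at 25 uM, actives in concentration series; loss of signal versus DMSO.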
# [11] = biological target: human Adenosine A1 Receptor (AdoRA1), ADORA1 (gene 134) (UniProt P30542); assay: NVS_GPCR_hAdoRA1: NovaScreen (NVS) G Protein-Coupled Receptor Assay for human Adenosine A1 Receptor (AdoRA1) (AID 2283254)
# Sequence of human Adenosine A1 Receptor (AdoRA1), ADORA1 (gene 134) (P30542 whole entry, looked up): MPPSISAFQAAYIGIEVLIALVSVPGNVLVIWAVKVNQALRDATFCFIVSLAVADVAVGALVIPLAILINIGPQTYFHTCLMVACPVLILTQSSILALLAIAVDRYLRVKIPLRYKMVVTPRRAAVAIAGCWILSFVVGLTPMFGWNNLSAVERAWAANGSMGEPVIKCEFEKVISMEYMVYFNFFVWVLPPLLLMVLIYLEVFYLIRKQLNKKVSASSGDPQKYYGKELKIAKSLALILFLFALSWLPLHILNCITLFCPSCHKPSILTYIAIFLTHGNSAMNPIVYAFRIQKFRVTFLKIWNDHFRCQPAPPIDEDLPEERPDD
# How it was run: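 Radioligand binding was run on human cortical membranes, cell-free, with filter-based scintillation counting 1 h after dosing. The primary screen was duplicate at 25 uM, followed by concentration series. Signal loss versus DMSO was fitted positive-direction.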
# [12] = biological target: human Vascular Endothelial Growth Factor Receptor 1 (VEGFR1), FLT1 (gene 2321) (UniProt P17948); assay: NVS_ENZ_hVEGFR1: NovaScreen (NVS) Enzymatic Assay for human Vascular Endothelial Growth Factor Receptor 1 (VEGFR1) (AID 2283226)
# Sequence of human Vascular Endothelial Growth Factor Receptor 1 (VEGFR1), FLT1 (gene 2321) (P17948 whole entry, looked up): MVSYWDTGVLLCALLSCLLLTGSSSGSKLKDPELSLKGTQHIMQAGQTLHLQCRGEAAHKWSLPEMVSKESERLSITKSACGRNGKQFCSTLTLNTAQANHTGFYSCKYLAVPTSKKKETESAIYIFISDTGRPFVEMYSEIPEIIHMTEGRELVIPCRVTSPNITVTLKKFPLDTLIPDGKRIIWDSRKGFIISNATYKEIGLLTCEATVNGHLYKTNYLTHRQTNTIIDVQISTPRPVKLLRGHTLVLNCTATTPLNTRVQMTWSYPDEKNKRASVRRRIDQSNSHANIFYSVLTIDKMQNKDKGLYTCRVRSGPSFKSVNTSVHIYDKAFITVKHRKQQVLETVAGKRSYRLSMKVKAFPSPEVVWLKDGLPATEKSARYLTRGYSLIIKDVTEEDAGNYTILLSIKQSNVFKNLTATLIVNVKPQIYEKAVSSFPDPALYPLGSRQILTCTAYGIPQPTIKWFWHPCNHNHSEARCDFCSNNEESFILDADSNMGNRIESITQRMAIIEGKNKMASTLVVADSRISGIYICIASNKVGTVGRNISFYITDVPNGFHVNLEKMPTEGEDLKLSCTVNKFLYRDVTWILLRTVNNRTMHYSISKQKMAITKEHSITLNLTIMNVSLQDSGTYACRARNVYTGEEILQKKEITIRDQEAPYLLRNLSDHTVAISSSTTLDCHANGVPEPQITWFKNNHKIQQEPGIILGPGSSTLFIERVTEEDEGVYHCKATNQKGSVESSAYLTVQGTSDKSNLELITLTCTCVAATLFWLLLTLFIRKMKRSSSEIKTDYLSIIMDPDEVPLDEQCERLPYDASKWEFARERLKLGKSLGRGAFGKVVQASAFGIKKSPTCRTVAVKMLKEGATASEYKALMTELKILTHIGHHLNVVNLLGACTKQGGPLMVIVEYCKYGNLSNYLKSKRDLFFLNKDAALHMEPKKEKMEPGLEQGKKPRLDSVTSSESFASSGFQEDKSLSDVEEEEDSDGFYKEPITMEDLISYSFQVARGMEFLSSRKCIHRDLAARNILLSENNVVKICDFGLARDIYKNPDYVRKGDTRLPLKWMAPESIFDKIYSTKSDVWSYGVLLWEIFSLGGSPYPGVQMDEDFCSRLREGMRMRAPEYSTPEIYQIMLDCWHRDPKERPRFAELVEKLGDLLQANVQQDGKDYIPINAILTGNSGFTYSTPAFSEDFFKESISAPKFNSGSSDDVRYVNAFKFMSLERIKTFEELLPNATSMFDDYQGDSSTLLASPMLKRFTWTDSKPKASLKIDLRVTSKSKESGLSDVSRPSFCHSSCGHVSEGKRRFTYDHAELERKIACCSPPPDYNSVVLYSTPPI
# How it was run: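 Kinase activity of recombinant human VEGFR1 was read by fluorescence after electrophoretic separation of product from substrate, 1 h post-dosing; initial duplicate single-point testing at 25 uM, followed by concentration-series follow-up, with DMSO as baseline.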
# [13] = biological target: sheep Cyclooxygenase-2 (Cox2), PTGS2 (gene 443460) (UniProt P79208); assay: NVS_ENZ_oCOX2: NovaScreen (NVS) Enzymatic Assay for sheep Cyclooxygenase-2 (Cox2) (AID 2283231)
# How it was run: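 Enzyme from ovine placenta, cell-free; colorimetric absorbance read 0.66 hour after dosing, loss of signal vs DMSO. Screened in duplicate at 25 uM, then concentration-response up to 50 uM.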
# [14] = biological target: human Endothelin Receptor Type A (ETA), EDNRA (gene 1909) (UniProt P25101); assay: NVS_GPCR_hETA: NovaScreen (NVS) G Protein-Coupled Receptor Assay for human Endothelin Receptor Type A (ETA) (AID 2283265)
# How it was run: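 Binding of radioligand to membrane protein extracted from SH-SY5Y cells was read by filtration and scintillation after 3 h. Compounds were screened at 25 uM in duplicate, with hits followed up in singleton concentration series to 50 uM.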
# [15] = biological target: human Orphanin, Opioid Related Nociceptin Receptor 1 (ORL1), OPRL1 (gene 4987) (UniProt P41146); assay: NVS_GPCR_hORL1: NovaScreen (NVS) G Protein-Coupled Receptor Assay for human Orphanin, Opioid Related Nociceptin Receptor 1 (ORL1) (AID 2283283)
# How it was run: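 Cell-free binding using HEK293-derived receptor protein: radioligand displacement measured by filter scintillation 1 hour after dosing. Primary testing at 25 uM in duplicate, followed by singleton concentration series up to 50 uM; DMSO served as negative control.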
# [16] = biological target: Tyrosine-protein phosphatase non-receptor type 11 (Homo sapiens) (UniProt Q06124); assay: NVS_ENZ_hPTPN11: NovaScreen (NVS) Enzymatic Assay for human Protein Tyrosine Phosphatase Non-receptor Type 11 (PTPN11) (AID 2283202)
# How it was run: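 Compounds first tested in duplicate at 25 uM; those reaching ~30% inhibition rerun in singleton concentration-response, top 50 uM. Phosphatase activity measured after 0.5 h by fluorescence with mobility-shift separation, relative to DMSO.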
# [17] = biological target: Tyrosine-protein phosphatase non-receptor type 12 (Homo sapiens) (UniProt Q05209); assay: NVS_ENZ_hPTPN12: NovaScreen (NVS) Enzymatic Assay for human Protein Tyrosine Phosphatase Non-receptor Type 12 (PTPN12) (AID 2283204)
# How it was run: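 Single-concentration duplicates (25 uM) preceded singleton concentration-response up to 50 uM for chemicals passing threshold. Cell-free recombinant PTPN12 activity was read 1.33 h after dosing via fluorescence after mobility-shift separation; loss of signal versus DMSO.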
# [18] = biological target: human Vascular Endothelial Growth Factor Receptor 3 (VEGFR3), FLT4 (gene 2324) (UniProt P35916); assay: NVS_ENZ_hVEGFR3: NovaScreen (NVS) Enzymatic Assay for human Vascular Endothelial Growth Factor Receptor 3 (VEGFR3) (AID 2283229)
# How it was run: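 Chemicals first run in duplicate at 25 uM, with actives re-tested in concentration series to a top of 50 uM. Recombinant VEGFR3 activity measured after 1 h via fluorescence with mobility-shift product separation; inhibition fitted relative to DMSO.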
# [19] = biological target: human Vascular Endothelial Growth Factor Receptor 2 (VEGFR2), KDR (gene 3791) (UniProt P35968); assay: NVS_ENZ_hVEGFR2: NovaScreen (NVS) Enzymatic Assay for human Vascular Endothelial Growth Factor Receptor 2 (VEGFR2) (AID 2283230)
# How it was run: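 Cell-free recombinant VEGFR2 kinase, fluorescent substrate with electrophoretic mobility-shift separation; read 1 h after dosing. Screened at 25 uM in duplicate, hits to concentration-response up to 50 uM; loss-of-signal versus DMSO.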
# [20] = biological target: Muscarinic acetylcholine receptor M1 (Homo sapiens) (UniProt P11229); assay: NVS_GPCR_hM1: NovaScreen (NVS) G Protein-Coupled Receptor Assay for human Muscarinic, M1 Receptor (AID 2283270)
# How it was run: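 Actives from a duplicate 25 uM single-point screen were retested in concentration series. Binding measured as displacement of a radioligand from CHO-derived receptor preparation, 1 h incubation, filtration and scintillation counting, analysed as signal loss against DMSO.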
compound,measurement,setting,value
CC(C)CCCC(C)CCO (stereo not given),outcome,[1],inactive
Cc1cc(O)c(C(C)(C)C)cc1C(C)(C)C,outcome,[2],inactive
Nc1c(Br)cc([N+](=O)[O-])cc1Br,outcome,[3],inactive
C[C@]12CC[C@H]3C(=CCc4cc(O)ccc43)[C@@H]1CCC2=O,outcome,[4],inactive
c1ccc(C[P+](c2ccccc2)(c2ccccc2)c2ccccc2)cc1,AC50,[5],1.98 µM (active)
same,outcome,[6],inactive
same,AC50,[7],1.22 µM (active)
same,outcome,[8],inactive
same,AC50,[9],1.09 µM (active)
CN1CN(C)CN(C)C1,outcome,[6],inactive
O=C1C=CC(=O)N1c1ccc(Cc2ccc(N3C(=O)C=CC3=O)cc2)cc1,AC50,[6],25 µM (active)
same,AC50,[10],28.4 µM (active)
CCOC(C=C(C)CCC=C(C)C)OCC,outcome,[3],inactive
same,outcome,[8],inactive
Nc1cccnc1N,AC50,[11],9.6 µM (active)
Cc1cccc(C)n1,outcome,[9],inactive
CCN(CC)c1ccc(C=O)cc1,AC50,[8],4.65 µM (active)
same,outcome,[9],inactive
CCC(C)CO (stereo not given),outcome,[11],inactive
CCOCN(C(=O)CS(=O)(=O)O)c1c(C)cccc1CC,outcome,[8],inactive
C#CC(O)CCC (stereo not given),AC50,[9],5.3 µM (active)
CCN(CC)c1ccc(N=Nc2ccccc2)cc1,outcome,[6],inactive
same,outcome,[10],inactive
Cc1ccc(S(=O)(=O)C(I)I)cc1,outcome,[5],inactive
same,AC50,[11],33.2 µM (active)
same,AC50,[6],6.43 µM (active)
O=C1c2ccccc2C(=O)c2c(Cl)cccc21,AC50,[11],13.3 µM (active)
CC1=CC2C3C=CC(C3)C2C1C (stereo not given),AC50,[1],30.4 µM (active)
CC(=O)c1ccccc1N,outcome,[8],inactive
O=C1OC(=O)c2ccc3c4c(ccc1c24)C(=O)OC3=O,outcome,[10],inactive
Oc1ccc(C2(c3ccc(O)c(C4CCCCC4)c3)CCCCC2)cc1C1CCCCC1,outcome,[6],inactive
same,AC50,[7],8.57 µM (active)
same,AC50,[10],16.2 µM (active)
same,AC50,[9],17.3 µM (active)
Oc1ccc2c(c1)CCC2,outcome,[6],inactive
same,outcome,[8],inactive
O=C1c2c(O)ccc(Nc3ccc(CCO)cc3)c2C(=O)c2c([N+](=O)[O-])ccc(O)c21,AC50,[2],2.07 µM (active)
same,AC50,[12],0.885 µM (active)
same,outcome,[8],inactive
CCCCCCCCn1sc(Cl)c(Cl)c1=O,outcome,[13],inactive
same,outcome,[14],inactive
same,AC50,[15],16.5 µM (active)
same,AC50,[9],8.39 µM (active)
O=C(c1ccccc1)c1ccc(O)cc1O,outcome,[4],inactive
same,outcome,[11],inactive
same,AC50,[3],29.7 µM (active)
same,outcome,[8],inactive
CCN(CC)c1ccc2c(c1)Oc1cc(N(CC)CC)ccc1C21OC(=O)c2ccccc21,outcome,[8],inactive
CCCCCCCCCCCCCC[P+](CCCC)(CCCC)CCCC,AC50,[16],14.8 µM (active)
same,AC50,[17],18.5 µM (active)
same,AC50,[12],10 µM (active)
same,AC50,[18],17.5 µM (active)
same,AC50,[19],11.4 µM (active)
same,AC50,[13],5.19 µM (active)
same,AC50,[14],6.26 µM (active)
same,AC50,[20],1.02 µM (active)
same,AC50,[15],6.46 µM (active)
same,AC50,[9],1.07 µM (active)
C=CCOC(=O)CC(C)C,outcome,[12],inactive
OCCC(O)CO (stereo not given),AC50,[6],37.4 µM (active)
O=C=Nc1cccc2c(N=C=O)cccc12,outcome,[6],inactive
same,AC50,[8],0.672 µM (active)
CCN(CC)c1ccc(C=O)c(O)c1,outcome,[6],inactive
same,outcome,[8],inactive
same,outcome,[9],inactive
